# Rows were chosen to be rich in hits. Some 6.4% of all compounds tested hit in one or more screens of this group.
# KinaseGlo FLuc – Counterscreen for Luciferase (Kinase-Glo TM) Inhibition. AID 1379, 2008. Kinase-Glo luciferase, ATP luminescence, 8 min. Luciferin 4-monooxygenase (Photuris pensylvanica), Q27757. actives 0.28% (n = 200,000). Potency, µM (highest dose often 38.3 µM), inactives show at the top dose activity change, negative = inhibition, most hits filed as inhibitors; further: nearly all actives have a fitted effect of over 60% in size
#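 Kinase-Glo luciferase light output from ATP and luciferin was measured with 10 uM ATP, within the enzyme's linear range. Buffer: 50 mM imidazole pH 7.2, 50 mM KCl, 7 mM MgCl2, 0.01% Tween 20, 0.05% BSA; luminescence read after 8 min at ambient temperature.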
# RORg inh – qHTS for inhibitors of ROR gamma transcriptional activity. Nuclear receptor ROR-gamma (Mus musculus), P51450. AID 2551, 2010. Potency, µM (top dose mostly 53.6 µM), inactives show at the top dose activity change, negative = inhibition, hits mostly inhibitors. Drosophila S2 Gal4-RORgamma UAS-luciferase reporter, 20 h. actives 5.4% (n = 310,000); further: nearly all actives have a fitted effect of over 60% in size
# Target sequence (P51450 whole entry, looked up, the tested form may be a part): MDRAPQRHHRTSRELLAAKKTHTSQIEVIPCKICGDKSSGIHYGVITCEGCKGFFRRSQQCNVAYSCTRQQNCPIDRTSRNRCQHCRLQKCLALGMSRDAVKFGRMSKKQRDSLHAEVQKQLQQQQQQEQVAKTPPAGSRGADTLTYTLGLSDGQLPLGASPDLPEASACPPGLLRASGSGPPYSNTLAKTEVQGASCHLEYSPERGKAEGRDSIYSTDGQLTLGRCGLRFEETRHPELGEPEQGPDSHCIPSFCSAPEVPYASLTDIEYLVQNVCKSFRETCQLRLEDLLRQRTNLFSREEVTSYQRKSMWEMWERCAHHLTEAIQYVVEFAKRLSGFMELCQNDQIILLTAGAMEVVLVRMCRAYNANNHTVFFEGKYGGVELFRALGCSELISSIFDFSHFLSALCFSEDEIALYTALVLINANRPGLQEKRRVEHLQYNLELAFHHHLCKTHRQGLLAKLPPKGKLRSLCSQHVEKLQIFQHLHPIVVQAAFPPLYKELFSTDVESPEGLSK
#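 A Gal4/UAS one-hybrid system in insect cells: metallothionein-promoter Gal4–ROR gamma fusion plus Photinus luciferase reporter. Copper sulfate 700 uM final, 20 hr ambient incubation, luminescent detection after 10 min with reagent.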
# Gal4-VP16 FLuc – VP16 counterscreen qHTS for inhibitors of ROR gamma transcriptional activity | Drosophila S2 Gal4-VP16 UAS-luciferase, luminescence, 20 h | Potency, µM (titrated, usually from 53.6 µM), for inactives: at the top dose activity, negative = inhibition, hits mostly inhibitors | actives 3.5% (n = 310,000) | AID 2546, 2010;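 further: Gal4-VP16 expression switched on by copper sulfate through the metallothionein promoter; nearly all actives have a fitted effect of over 50% in size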
# An asterisk follows results filed as active; ? = inconclusive; · = no result shown; ! = repeats disagree; [ ] = another dose, or the depositor's remark. The call rests on the fitted dose curve; in most records, active means well fitted curve in the direction sought with a large enough effect; inconclusive means small, poorly fitted or top-dose-only effect, or another doubt; inactive means no such curve, though single readings can be large; an effect the other way counts as inactive or inconclusive. On the % scale 0 is the no-effect control and ±100 the full control effect; potency means the concentration at half of the fitted maximal effect.
SMILES,KinaseGlo FLuc,RORg inh,Gal4-VP16 FLuc
Cc1c(Cl)cccc1NC(=S)N(Cc1cccnc1)Cc1ccccc1Cl,0.1%,11.2µM*,?
COc1ccc(Oc2ncc3nc(-c4ccc(F)cc4)c(=O)n(CCC#N)c3n2)cc1,·,3.0%,-15.5%
Cc1cc(NC(=O)/C=C/c2cccc(Cl)c2)n(-c2nc3ccccc3[nH]2)n1,-12.3%,?,?
NS(=O)(=O)c1ccc(NC(=S)NC2CCCCC2)cc1,1.6%,6.2%,4.2%
CCOc1ccc(-c2[nH]ncc2-c2ccccc2)c(O)c1,·,12.6µM*,?
Cc1cc(=O)oc2cc(O)c(O)cc12,-2.5%,-19.5%,-5.1%
CN(Cc1ccco1)c1ncncc1-c1ccccc1C(F)(F)F,·,10.6%,3.2%
CC[C@H]1C(c2cccc(C)c2)=NN(c2ccccc2)[C@@H]1CO,-0.3%[39.9 µM],20.5%,-13.1%
CCCCNC(=O)O[C@@H]1C[C@H]2CCC(=O)N3CC[C@@H](C1)[C@@H]23,·,-12.1%,-6.5%
CCN(CC)S(=O)(=O)c1cccc(C(=O)N/N=C(\C)c2ccc(O)cc2O)c1,2.5%,12.6µM*,6.5%
CCCN1C(=O)C2(SC(NC(C)=O)=NN2C(C)=O)c2cc(C)ccc21 (stereo unspecified),-4.3%,11.0%,-2.5%
O=c1c2ccc(Cl)cc2[nH]c(=S)n1CCC1=CCCCC1,-2.0%,1.26µM*,2.51µM*
Cc1cccc(NC(=S)NNC(=O)c2csc3c2CCC(C)C3)c1 (stereo unspecified),-3.3%,?,-3.7%
CC(C)OC(=O)Cn1nc(C(c2ccccc2)c2ccccc2)oc1=O,·,-8.2%[1.91 µM],-1.8%
O=S(=O)(N/N=C/c1ccc(N2CCOCC2)cc1)c1ccc(Br)cc1,·,31.0%,0.3%
O=C(NC(=S)N1CCN(C/C=C/c2ccccc2)CC1)c1c(F)cccc1F,-3.5%,1.26µM*,2.82µM*
COC(=O)C1=C(C(=O)OC)[C@@H]2N(C)c3ccccc3[C@@]23C[C@@H](C(=O)OC)N(C(=O)c2cccs2)C3=N1,0.0%[7.66 µM],19.1%,-11.1%
CCOC(=O)c1nnsc1Nc1ccc(C)c(C)c1,-1.4%,0.708µM*,-18.5%[10 µM]
Cc1ccc(C(=O)Nc2nnc(SCC(=O)N3CCCc4ccccc43)s2)cc1,-2.9%,0.501µM*,1.26µM*
O=C(O)c1ccc(N/N=C/c2c(F)cccc2Cl)cc1,·,2µM*,0.708µM*
COc1ccccc1NC(=O)Nc1ccc2c(c1)nc(C)n2C,?,10µM*,?
Cc1ccc2[nH]c3nc(CCCn4ccnc4-c4ccccc4)nnc3c2c1,·,8.7%[10 µM],-8.3%[10 µM]
CCOC(=O)C1(CCc2ccccc2)CCN(Cc2ccccn2)CC1,0.1%,5.01µM*,11.2µM*
C/C(=N\NC(=O)c1ccc2c(c1)OCO2)c1cccnc1,·,?,-22.6%
FC(F)Oc1ccc(NC(=S)NC2CCSc3ccccc32)cc1 (stereo unspecified),·,-7.7%,-1.7%
SMILES,KinaseGlo FLuc,RORg inh,Gal4-VP16 FLuc
O=C(O)CC(C(=O)Nc1ccc(F)cc1)C1CCCO1 (stereo unspecified),·,-15.9%,1.5%
O=S(=O)(NC(=S)NC1CCCCC1)c1cccs1,3.1%,11.2µM*,-83.7%
CC(C)(C)C(=O)[C@H](C(c1ccccc1)N1CCOCC1)N1CCOCC1 (stereo partly specified),-5.8%[7.66 µM],·,·
NC(=S)N/N=C\c1ccccc1OCc1ccccc1,1.4%,2.24µM*,3.55µM*
COc1cccc(NC(=O)N2CCC(C(=O)Nc3ccc(C)cc3C)CC2)c1,0.7%,-14.6%[10 µM],1.9%
O=C(CCCN1C(=O)/C(=C/c2cccc(Br)c2)SC1=S)NCCCN1CCOCC1,·,10µM*,0.0%
NC(=S)N/N=C/c1ccccc1OC(=O)/C=C/c1ccccc1,·,3.55µM*,3.55µM*
O=C(NCc1cn(-c2ccccc2)nc1-c1ccccc1)c1ccc([N+](=O)[O-])cc1,-0.9%,?,7.08µM*
CCC(=O)NNc1nc2c(C)c(C)ccc2s1,0.0%,7.94µM*,-28.8%
Cc1cc(NC(=O)CN(C)S(=O)(=O)c2cccc(Cl)c2)no1,2.6%,?,-5.5%
COC(=O)/C(=C1/OC(=O)C(c2ccccc2)=C1O)c1ccccc1,0.3%,19.3%,1.0%
CCCC(=O)Nc1nc2ccc(OC)cc2s1,-1.2%,-38.6%,?
COc1cccc(-c2csc(N3CCN(C(=S)Nc4ccc(Cl)cc4)CC3)n2)c1,-1.0%,?,?
COc1ccc(/C=N/n2c(C3CCCCC3)n[nH]c2=S)c(OC)c1,·,3.55µM*,7.08µM*
O=C(c1c(F)cccc1F)N1CCN(CCOc2ccccc2)CC1,·,1.7%,4.7%
S=c1[nH]nc(-c2cc(-c3ccco3)[nH]n2)n1-c1cccc2ccccc12,0.8%,23.5%,-1.7%
COc1cccc(OC)c1C(=O)NC(=S)N1CCN(c2ccc(C(F)(F)F)cc2[N+](=O)[O-])CC1,-1.0%,7.08µM*,22.4µM*
O=[N+]([O-])c1ccccc1OCCNCc1ccccc1,·,18.2%[1.91 µM],-15.0%
CCN(CC)CCN1C(=O)C(=O)/C(=C(/O)c2ccc(S(=O)(=O)N3CCOCC3)cc2)C1c1ccc(C(C)(C)C)cc1 (stereo unspecified),·,-10.3%,-3.9%
COc1cc2c(cc1OC)[C@@H]1O[C@](c3ccsc3)(C2)Oc2cc(C)n(-c3ccccc3)c(=O)c21,·,18.0%[10 µM],-2.1%[10 µM]
Cc1c(Cl)cccc1NC(=S)N1CCOCC1,3.6%,-31.2%,1.2%
C/C(=N\NC(=O)Nc1ccccc1)c1ccc2ccccc2c1,0.0%,-11.6%,?
Cc1ccc(S(=O)(=O)Nc2ccccc2C(O)c2ccccc2)cc1 (stereo unspecified),·,-0.4%,-11.2%
COc1ccccc1NC(=S)NCCc1ccc(OC)c(OC)c1,·,?,-12.5%
Cc1nc(Nc2ccccc2)sc1-c1ccccc1,·,11.2µM*,11.2µM*
SMILES,KinaseGlo FLuc,RORg inh,Gal4-VP16 FLuc
O=C(Oc1ccc2ccc(=O)oc2c1)c1ccco1,·,-11.3%,-5.4%
COc1cc2c(cc1OC)CN(c1nc(CN3CCCC3)nc3sc(C)c(C)c13)CC2,0.3%,?,-6.5%
CC(=O)Nc1nc2ccccc2n1CCN(C)C,1.5%,?,?
COCCSc1nnc(NC(=O)c2cc(C(=O)OC)cc([N+](=O)[O-])c2)s1,3.8%,-34.8%,-3.7%
COC(=O)c1ccccc1NC(=S)NC(=O)c1ccc2ccccc2c1,0.2%,?,?
CC(C)C(=O)NC(c1ccccc1)c1cc([N+](=O)[O-])c2cccnc2c1O (stereo unspecified),1.2%,6.31µM*,?
COc1ccc(Cl)cc1NC(=O)c1ccccc1C,8.4%,-2.1%,28.4%
Cc1c(Cl)cccc1NC(=O)Cn1nc(C)n2cccc2c1=O,·,1.6%,-0.7%
CCN1CN(CCc2ccccc2)CNC1=S,-1.1%,12.6µM*,?
